By cell viability is commonly meant a read-out of living cells in per cent, often relative to untreated cells.

± gives the uncertainty stated by the source.
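Further: viable cell number estimated from Alamar Blue fluorescence read at 560/90, part of a single-dose primary screen of an FDA-approved drug library.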

The assay has as its system U87. Put plainly: cell viability relative to vehicle control; higher = less growth inhibition (less active). The conditions noted are these: 10 µM; 72 h.
In the case of `CCOC(=O)OC(C)OC1=C(C(=O)Nc2ccccn2)N(C)S(=O)(=O)c2ccccc21` (stereo unspecified), the cell viability was found to be 107 ± 1.1%.

Turning to `CCCc1c(OCCCCc2nnn[nH]2)ccc(C(C)=O)c1O`, the cell viability stood at 104 ± 1.5%.

In the case of `COc1ccccc1N1CCN(CCCNc2cc(=O)n(C)c(=O)n2C)CC1`, the cell viability stood at 109 ± 1.7%.

As to `O=C1CC2(CCCC2)CC(=O)N1CCNCC1COc2ccccc2O1` (stereo unspecified), the cell viability was determined as 110.4 ± 0.75%.

As for `COc1ccc2c3c1O[C@H]1C[C@@H](O)C=C[C@@]31CCN(C)C2` [Galanthamine], the cell viability came to 100 ± 0.85%.

Regarding `COC(=O)C1=C(C)NC(C)=C(C(=O)OC(C)C)C1c1cccc2nonc12` (stereo unspecified), the cell viability was 104.2 ± 0.44%.

Regarding `Cc1ccc(O)c([C@H](CCN(C(C)C)C(C)C)c2ccccc2)c1`, the cell viability came to 103.8 ± 0.47%.

Regarding `CN1CCN(C2=Nc3cc(F)ccc3Cc3ccccc32)CC1` [Fluperlapine], the cell viability was 106 ± 3.3%.

Consider `Nc1ccn([C@H]2CC[C@@H](CO)O2)c(=O)n1`, for which the cell viability was 100 ± 2.5%.

Regarding `O=C1CCc2ccc(OCCCCN3CCN(c4cccc(Cl)c4Cl)CC3)cc2N1`, the cell viability stood at 102 ± 1.1%.

Regarding `CC(C)/N=c1\cc2n(-c3ccc(Cl)cc3)c3ccccc3nc-2cc1Nc1ccc(Cl)cc1`, the cell viability was 51.3 ± 3%.

For the compound `CNC(=C[N+](=O)[O-])NCCSCc1csc(CN(C)C)n1`, the cell viability amounted to 99.1 ± 1.3%.

With `Nc1nc(Cl)nc2c1ncn2[C@@H]1O[C@H](CO)[C@@H](O)[C@H]1O`, the cell viability was 90.6 ± 3%.

With `CC1=Nc2ccc(Cl)cc2S(=O)(=O)N1`, the cell viability came out at 101 ± 1.6%.

With `OC[C@H]1O[C@@H](n2cnc3c(N[C@H]4CCC[C@@H]4O)ncnc32)[C@@H](O)C1O` (stereo partly drawn) [Adenosine, N-(2-hydroxycyclopentyl)-, (1S-trans)- [CAS]], the cell viability came out at 110.8 ± 0.42%.

`O=[N+]([O-])c1cccc2cn[nH]c12`: the cell viability stood at 107 ± 1.1%.

These data come from the supplement of paper PMC3898565.
